# A number with no mark means an inactive call.
# Test system: Caenorhabditis elegans L1 (N2)
# Test: survival and reproduction score of C. elegans L1 (0: 0-10 living worms, 1: 11-20, 2: 21-50, 3: >50, 4: overgrown) (score 0-4); higher = more worms, less nematicidal, active = 1 or less; extreme values may be limits of the assay
# Settings: 60 µM; 6 days; temperature: 20 °C
# Procedure, shortened: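 Worm survival and reproduction were recorded as an ordinal score of living worms per well, read under a dissection microscope. Each 96-well well held about 20 synchronized C. elegans N2 L1s with E. coli HB101 in liquid NGM and compound at 60 µM final (0.6% v/v DMSO), sealed and shaken at 200 rpm, 20 °C, for 6 days. Scores ranged from 0 (0–10 worms) to 4 (overgrown, starved) and were the mean of two biological replicates.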
row,SMILES,survival and reproduction score
1,Clc1ccc(-c2noc(-c3cccnc3)n2)cc1,0 (active)
2,COc1nc(-c2ccccc2)ccc1-c1noc(-c2ccco2)n1,1 (active)
3,Cc1ccc(C)c(-c2nc(-c3ccncc3)no2)c1,0 (active)
4,O=C(CSc1nnc(-c2ccc(Cl)cc2)o1)c1ccccc1,4
5,Cc1ccc(-c2noc(-c3ccc4c(c3)OCCO4)n2)cc1,4
6,COc1ccccc1OCc1nc(-c2cccc(C)c2)no1,4
7,Cc1ccccc1-c1nc(-c2cccc(NC(=O)c3cccs3)c2)no1,4
8,Cc1ccc(-c2noc(-c3cccc(Br)c3)n2)cc1,4
9,Cc1ccc(-c2nnc(SCc3ccc(Br)cc3)o2)cc1,4
10,CC(Sc1nnc(-c2ccco2)o1)C(=O)NC(c1ccccc1)c1ccccc1 (centres undefined),4
11,Fc1ccccc1OCc1nc(-c2ccc(Cl)cc2)no1,4
12,COc1ccccc1-c1noc(-c2ccccc2F)n1,4
13,CCc1cccc(CC)c1NC(=O)CSc1nnc(-c2ccccc2OC)o1,4
14,Fc1ccc(-c2noc(COc3cccc(Cl)c3)n2)cc1,4
15,CCn1c(SCc2nc(-c3cccs3)no2)nnc1-c1ccco1,2
16,CCc1ccc(OCc2nc(-c3ccccn3)no2)cc1,3
17,COc1ccc(-c2noc(-c3ccccc3C(=O)Nc3cccc(C)c3C)n2)cc1,4
18,O=C(c1ccccc1-c1nc(-c2ccccc2Cl)no1)N1CCCC1,4
19,COc1ccc(-c2noc(COc3ccc(C)c(C)c3)n2)cc1,4

# Reference: the supplement of paper PMC11219838
